Test results reported in PubChem BioAssay (NCI).
About 83,000 compounds went through this panel and 20% of them were active in at least one assay; those are over-represented in the sample as a whole.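 Note: values are percent growth. 100 is the growth of untreated cells, values between 100 and 0 indicate rising inhibition; between -100 and 0 indicates cell death.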 A number with no mark means an inactive call. Activity calls are given as the source filed them. The calls were made as follows: active = growth percent below 10; inactive = the rest.

Columns and labels:
Experiment in all cases: NCI-60 one-dose screen, 48 h (100 = growth as untreated, 0 = no growth, -100 = all killed)
Details in all cases: 10 µM unless noted
DU-145 prostate = test system: DU-145 prostate
K-562 leukemia = test system: K-562 leukemia
MALME-3M melanoma = test system: MALME-3M melanoma
MDA-MB-231 breast = test system: MDA-MB-231 breast
RXF 393 renal = test system: RXF 393 renal
SF-268 CNS = test system: SF-268 CNS
SF-295 CNS = test system: SF-295 CNS
SF-539 CNS = test system: SF-539 CNS
UACC-257 melanoma = test system: UACC-257 melanoma
M14 melanoma = test system: M14 melanoma
HCT-15 colon = test system: HCT-15 colon
HT29 colon = test system: HT29 colon
SNB-75 CNS = test system: SNB-75 CNS
SNB-19 CNS = test system: SNB-19 CNS
U251 CNS = test system: U251 CNS
PC-3 prostate = test system: PC-3 prostate
SK-MEL-5 melanoma = test system: SK-MEL-5 melanoma
UACC-62 melanoma = test system: UACC-62 melanoma
LOX IMVI melanoma = test system: LOX IMVI melanoma
SK-MEL-28 melanoma = test system: SK-MEL-28 melanoma

| Compound | growth (DU-145 prostate) | growth (K-562 leukemia) | growth (MALME-3M melanoma) | growth (MDA-MB-231 breast) | growth (RXF 393 renal) | growth (SF-268 CNS) | growth (SF-295 CNS) | growth (SF-539 CNS) | growth (UACC-257 melanoma) | growth (M14 melanoma) | growth (HCT-15 colon) | growth (HT29 colon) | growth (SNB-75 CNS) | growth (SNB-19 CNS) | growth (U251 CNS) | growth (PC-3 prostate) | growth (SK-MEL-5 melanoma) | growth (UACC-62 melanoma) | growth (LOX IMVI melanoma) | growth (SK-MEL-28 melanoma) |
| --- | --- | --- | --- | --- | --- | --- | --- | --- | --- | --- | --- | --- | --- | --- | --- | --- | --- | --- | --- | --- |
| NC(=N\N=C/c1ccccc1[N+](=O)[O-])/C(N)=N\N=C/c1ccccc1[N+](=O)[O-] | 107% | 101% | 146% | 107% | 103% | 99.7% | 105% | 97.2% | 113% | 111% | 105% | 103% | 97.9% | 106% | 108% | 102% | 105% | 108% | 104% | 118% |
| CC(C)C(=O)Nc1n[nH]c2cc(-c3cccc(NS(=O)(=O)C4CC4)c3)ccc12 | 85.9% | 23.2% | 66.1% | 58.4% | 88.9% | 76.1% | 56.3% | 77.8% | 66.8% | 55.7% | 84.3% | 76.2% | 54.3% | 89.7% | 79.5% | 64% | 24.5% | 54.4% | 64.6% | 78.4% |
| CC1SC(c2ccc(OCc3ccccc3)cc2)N(NC(=O)C(O)(c2ccccc2)c2ccccc2)C1=O (stereo not given) | 89.6% | 40.9% | 72.3% | 76.5% | 51.4% | 71.4% | -20.7% (active) | 74.4% | 78.3% | 57.2% | 60.9% | 38.1% | 77.5% | 69.3% | 66% | 30.1% | 94.9% | 63.7% | 58.9% | 78.2% |
| COc1cccc(-c2nc3sccn3c2/C=C/C(=O)c2ccc(C(F)(F)F)cc2)c1 | 88.4% | 51.8% | 104% | 89.6% | 67.7% | 89.2% | 106% | 96.6% | 73.9% | 85.4% | 69.1% | 75.3% | 81.7% | 79.7% | 83.2% | 63.2% | 71.5% | 66.1% | 88.3% | 83.6% |
| Cc1ccc(/C=C2\C(=O)N(C)c3ccc(S(=O)(=O)Nc4ccc(C(C)(C)C)cc4)cc32)s1 | 38.9% | 66.7% | 42.5% | 21.2% | 42.1% | 26.7% | 42.6% | 19.4% | 76% | 67% | 68% | 64.9% | -18.3% (active) | 58.3% | 20.5% | 52.9% | 82.3% | 60.7% | 28.2% | 69.1% |
| COc1cccc(-c2nn(-c3ccccc3)cc2-c2ccnc(NCCCNC(=O)c3ccccc3)c2)c1 | 64.7% | 11.2% | 57.5% | 45.9% | 63.3% | 66.2% | 51.5% | 80.2% | 40.7% | 33.3% | 33% | 8.81% (active) | 60.1% | 70.4% | 43.3% | 26.2% | 5.44% (active) | 33.8% | 66.1% | 67.8% |
| O=c1c2c3c(sc2n2c(-c4cn(-c5ccccc5)nc4-c4ccc(Cl)cc4)nnc2n1Cc1ccccc1)CCCC3 | 103% | 89.7% | 97.4% | 80.3% | 94.5% | 99.7% | 98.5% | 90.3% | 118% | 60.3% | 104% | 113% | 66.8% | 97.9% | 98.2% | 95.3% | 95.8% | 90.6% | 72.3% | 105% |
| Cc1nc2ccccc2c(/C=C/c2ccc(Cl)cc2)c1C(=O)/C=C/c1ccc(F)cc1 | -8.13% (active) | 5.45% (active) | -6.33% (active) | 1.67% (active) | -48.9% (active) | 48.6% | 12.3% | -61.2% (active) | 15% | 5.81% (active) | -15.4% (active) | 5.82% (active) | 51.7% | -26% (active) | -76.8% (active) | 20.4% | 8.11% (active) | 0.679% (active) | -90.3% (active) | -27.7% (active) |
